# Screening data as filed in PubChem BioAssay.
# The list is not random: actives were taken first. Their share in the collection is about 2.4%.
# Pol eta inh-1 = inhibitors of human DNA polymerase eta; Q9Y253; recombinant Pol eta, fluorescent DNA replication assay; Potency, µM (series often up to 114 µM), without a hit: at the highest dose activity change, negative = inhibition, usual class: inhibitors; actives 1.2% (n = 390,000); AID 588591; also: % is scaled to controls: 0 for no effect and ±100 for the full control effect
#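 Pol eta at 10 nM preincubated with compounds 15 min at room temperature; reaction started with fluorescent substrate (50 nM final) and read kinetically at 0 and 10 min.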
# POLB inh = inhibitors of human DNA polymerase beta | P06746 | Pol beta primer extension/strand displacement, fluorescence kinetic | Potency, µM (series often up to 114 µM), for the others: top-dose activity change, negative = inhibition, most hits filed as inhibitors | actives 1.3% (n = 340,000) | AID 485314; also: % is scaled to controls: 0 for no effect and ±100 for the full control effect
#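 10 nM enzyme + cpd, 15 min RT; start with substrate 50 nM final; read 0 min and after 10 min RT. Corrected, normalized data; 4-parameter Hill curve fit.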
# POLI inh = DNA polymerase iota (human) inhibition. Q9UNA4. Pol iota fluorescent replication assay, 10 min. Potency, µM (doses to about 115 µM), without a hit: at the highest dose activity, negative = inhibition, most hits filed as inhibitors. actives 1% (n = 390,000). AID 588590
# Target sequence (Q9UNA4 whole entry, looked up): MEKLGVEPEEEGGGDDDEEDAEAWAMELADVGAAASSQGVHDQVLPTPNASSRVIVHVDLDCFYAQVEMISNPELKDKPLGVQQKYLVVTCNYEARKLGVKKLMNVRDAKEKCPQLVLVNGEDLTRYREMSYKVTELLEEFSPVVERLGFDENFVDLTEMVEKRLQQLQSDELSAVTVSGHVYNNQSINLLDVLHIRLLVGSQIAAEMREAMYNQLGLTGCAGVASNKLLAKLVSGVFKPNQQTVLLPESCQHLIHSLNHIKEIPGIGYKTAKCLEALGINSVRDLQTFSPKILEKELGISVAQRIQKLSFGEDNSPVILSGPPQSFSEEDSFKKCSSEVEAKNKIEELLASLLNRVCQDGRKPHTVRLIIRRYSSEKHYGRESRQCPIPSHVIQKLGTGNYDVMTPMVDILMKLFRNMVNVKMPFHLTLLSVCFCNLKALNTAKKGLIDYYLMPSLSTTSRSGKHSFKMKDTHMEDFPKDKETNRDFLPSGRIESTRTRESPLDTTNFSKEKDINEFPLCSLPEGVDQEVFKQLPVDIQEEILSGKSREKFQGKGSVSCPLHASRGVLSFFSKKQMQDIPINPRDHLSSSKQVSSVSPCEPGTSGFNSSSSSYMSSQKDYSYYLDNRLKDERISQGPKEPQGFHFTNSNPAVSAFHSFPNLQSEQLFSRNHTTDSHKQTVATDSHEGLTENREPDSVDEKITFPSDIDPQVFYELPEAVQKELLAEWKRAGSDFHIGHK
#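 Fluorescent replication assay read twice, at 0 min and 10 min after adding 50 nM (final) substrate. Enzyme (10 nM) and compounds were first incubated 15 min at room temperature; enzyme-free buffer wells were negative controls.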
# WRN helicase inh-1 = blocks human WRN helicase | WRN helicase unwinding, fluorescent forked duplex, kinetic | Potency, µM (highest dose often 114 µM), inactives show at the highest dose activity change, negative = inhibition, usual class: inhibitors | actives 0.46% (n = 360,000) | AID 651768; also: % is scaled to controls: 0 for no effect and ±100 for the full control effect; nearly all actives have a fitted effect of over 55% in size
#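 WRN at 20 nM final was preincubated with compound for 15 min at room temperature; reaction started with 100 nM forked duplex oligonucleotide carrying fluorophore and quencher plus 2 mM ATP (final). Unwinding followed kinetically by red fluorescence (ex 525/em 598 nm).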
# Pol kappa inh-1 = DNA polymerase kappa (human) inhibition; purified Pol kappa, fluorescent DNA synthesis assay, 10 min; Potency, µM (top dose mostly 107 µM), for inactives: top-dose activity, negative = inhibition, usual class: inhibitors; actives 0.53% (n = 400,000); also: % is scaled to controls: 0 for no effect and ±100 for the full control effect
#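 Kinetic fluorescence screen: compound preincubated 15 min RT with 10 nM enzyme; 50 nM substrate (final) initiates; reads at 0/10 min.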
# FEN1 inh-1 = blocks human flap endonuclease 1; P39748; Recombinant FEN1 flap cleavage, fluorescence, 15 min; Potency, µM (highest dose often 114 µM), without a hit: top-dose activity change, negative = inhibition, hits mostly inhibitors; actives 0.35% (n = 390,000); AID 588795; also: % is scaled to controls: 0 for no effect and ±100 for the full control effect; nearly all actives have a fitted effect of over 65% in size
#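 Potency values derive from four-parameter Hill fits of normalized qHTS data. The reaction used 10 nM FEN1 preincubated 15 min at room temperature with compound, then 50 nM DNA substrate, read at 0 and 15 min.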
# TbPGK inh = validation of Trypanosoma brucei phosphoglycerate kinase inhibitors; shares compounds with Pol kappa inh-1; TbPGK coupled GAPDH assay, Kinase-Glo luminescence; Potency, µM (top dose mostly 57.5 µM), for inactives: at the highest dose activity change, negative = inhibition, actives largely listed as inhibitors; actives 79% (n = 500); AID 686980; also: % is scaled to controls: 0 for no effect and ±100 for the full control effect; nearly all actives have a fitted effect of over 65% in size
# POLI cherry-pick = Human Pol iota inhibitor confirmatory assay | shares compounds with Pol kappa inh-1 | Pol iota primer extension, TAMRA/BHQ fluorescence | Potency, µM, actives largely listed as inhibitors | actives 77% (n = 1,500) | AID 720496
# Pol kappa inh-2 = Pol kappa (human) inhibition, cherry-pick confirmation | Potency, µM, actives largely listed as inhibitors | actives 76% (n = 920) | purified Pol-kappa, fluorescent strand-displacement substrate | shares compounds with Pol eta inh-1 | AID 720501
# Pol eta inh-2 = Pol eta (human) inhibition, cherry-pick confirmation. shares compounds with Pol eta inh-1. Pol eta primer extension, TAMRA/BHQ fluorescence, 10 min. Potency, µM, hits mostly inhibitors. actives 64% (n = 2,600). AID 720502
# FEN1 inh-2 = confirmation of human FEN1 inhibitors; FEN1 flap cleavage, TAMRA/BHQ2 fluorogenic DNA substrate; shares compounds with FEN1 inh-1; actives 79% (n = 880); Potency, µM, usual class: inhibitors; also: nearly all actives have a fitted effect of over 60% in size
# WRN helicase inh-2 = confirmation of human WRN helicase inhibitors. WRN helicase DNA unwinding, fluorescence kinetic. actives 63% (n = 610). Potency, µM (highest dose often 57.1 µM), inactives show top-dose activity, negative = inhibition, most hits filed as inhibitors. shares compounds with WRN helicase inh-1; also: nearly all actives have a fitted effect of over 65% in size
# TO displacement = counter-screen for WRN helicase inhibitors: DNA binding; shares compounds with WRN helicase inh-1; thiazole orange DNA binding displacement, fluorescence; Potency, µM (doses to about 57.1 µM), without a hit: at the highest dose activity change, negative = inhibition, usual class: inhibitors; actives 10% (n = 610); AID 720499;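 also: drop in dye fluorescence marks compound binding to DNA; % is scaled to controls: 0 for no effect and ±100 for the full control effect; nearly all actives have a fitted effect of over 60% in size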
# BLM counter = BLM helicase inhibition, WRN selectivity check. actives 60% (n = 610). Recombinant BLM helicase DNA unwinding, red fluorescence. shares compounds with WRN helicase inh-1. Potency, µM (titrated, usually from 57.1 µM), without a hit: at the highest dose activity change, negative = inhibition, actives largely listed as inhibitors; also: nearly all actives have a fitted effect of over 60% in size
# * hit, by the source's call; i = inactive; ? = inconclusive; / = no result shown; ! = a repeat was not active; [ ] = dose if it differs, or a comment. Calls follow the shape of the dose curve; as a rule, active = well fitted curve in the direction sought with a large enough effect; inconclusive = small, poorly fitted or top-dose-only effect, or another doubt; inactive = no such curve, though single readings can be large; an effect the other way counts as inactive or inconclusive. Potency is read from the fitted curve at half-maximal effect.
SMILES,Pol eta inh-1,POLB inh,POLI inh,WRN helicase inh-1,Pol kappa inh-1,FEN1 inh-1,POLI cherry-pick,Pol kappa inh-2,Pol eta inh-2,WRN helicase inh-2,TO displacement,BLM counter,others
CCc1ccc(N=C2NC(=O)/C(=C/c3cc(Br)c(OCC(=O)O)c(OC)c3)S2)cc1,35µM*,16µM*,40µM*,?,?,50µM*,67*,47*,85*,22µM*,-4%,24µM*,FEN1 inh-2=76*
CCOC(=O)c1cnc2c(ccc3ccccc32)c1Nc1ccccc1OCC,-18%,5%,36%,/,-22%,2%,/,/,/,/,/,/,
Cc1ccc(C)n1/N=C1/NC(=O)CS1,2.2µM*,18µM*,2.5µM*,16µM*,10µM*,32µM*,42*,/,30*,24µM*,-9%,5.4µM*,TbPGK inh=?
O=C(N/N=C/c1ccc(F)cc1)c1cc(-c2ccccn2)nc2ccccc12,-15%,/,16%,7%,-2%,5%,/,/,/,/,/,/,
Nc1nonc1-c1nc2ccccc2n1CC(=O)N/N=C/c1ccc(-c2cccc(C(=O)O)c2)o1,18µM*,20µM*,18µM*,40µM*,?,45µM*,75*,/,24*,24µM*,?,24µM*,FEN1 inh-2=38*
COc1ccc2[nH]c(=O)c(-c3noc(-c4ccccc4)n3)cc2c1,?,-49%,?,?,2%,?,42*,/,67*,22µM*,45%,6.1µM*,
CC1(C)CCCN(C(=O)c2coc(=O)c(Br)c2)C1,0.89µM*,0.45µM*,10µM*,18µM*,14µM*,56µM*,/,/,/,1.9µM*,?,0.48µM*,TbPGK inh=0.82µM*
O=C(O)c1ccc(-n2cccc2/C=C2\SC(=O)N(Cc3cccc(Cl)c3)C2=O)cc1,/,/,/,/,/,/,?,/,30*,19µM*,-18%,14µM*,
O=C(CCCN1C(=O)/C(=C\c2ccco2)SC1=S)Nc1ccc(O)cc1C(=O)O,4.5µM*,?,8.9µM*,16µM*,22µM*,50µM*,34*,/,27*,7.6µM*,?,22µM*,
COc1cc(-c2ccc3ncnc(NCc4ccc(C)o4)c3c2)cc(OC)c1OC,/,/,/,/,/,/,/,/,/,/,/,/,FEN1 inh-2=?
CCc1ccc(OC(C)C(=O)N2CCC(c3nc4ccccc4s3)CC2)cc1 (stereo not drawn),-10%,5%,-28%,/,-20%,?,/,/,/,/,/,/,
COc1cccc2c1C(=O)c1c(O)c3c(c(O)c1C2=O)CC(O)(C(=O)CO)CC3OC1CC(N(C)C)C(O)C(C)O1 (stereo not drawn),?,/,40µM*,3µM*,?,18µM*,2.7*,34*,27*,17µM*,171%,27µM*,FEN1 inh-2=34*
Cc1ccc(C(=O)Nc2ncc3c(n2)CC(c2ccco2)CC3=O)cc1 (stereo not drawn),2%,8%,?,-16%,-33%,-1%,/,/,/,/,/,/,
Cc1cncn1CCc1nc2c3ccccc3nc(SCC(=O)Nc3ccc(F)cc3)n2n1,-20%,-11%,33%,/,-4%[60.1 µM],20%,/,/,/,/,/,/,TbPGK inh=-14%
CCOc1ccc(C2C(=O)N(C3CCCCCC3)CC(=O)N2Cc2ccc(F)cc2)cc1OC (stereo not drawn),-13%,9%,5%,/,-9%[60.1 µM],3%,/,/,/,/,/,/,
Clc1nssc1=Nc1ccccc1,14%,-1%,87%,?,6%,-1%,/,/,/,/,/,/,
CN(C)c1ncc(C2=C(Cl)C(=O)C(N3CCCC3)=C(Cl)C2=O)s1,20µM*,/,7.9µM*,9.5µM*,28µM*,50µM*,38*,/,34*,?,?,7.6µM*,
O=C(O)CN1C(=O)/C(=C/c2ccc(N3CCCCC3)o2)SC1=S,50µM*,18µM*,i,4.7µM*,50µM*,45µM*,42*,24*,34*,24µM*,43%,24µM*,FEN1 inh-2=48*
CCOC(=O)C1=C(C)N=c2s/c(=C/c3ccc(OCC(=O)O)c(OC)c3)c(=O)n2C1c1ccc(Cl)cc1 (stereo not drawn),20µM*,/,10µM*,28µM*,?,50µM*,15*,7.5*,34*,12µM*,465%,7.6µM*,TbPGK inh=10µM*
COc1ccc(NC(=O)c2ccc(Cl)nc2)cc1S(=O)(=O)N1CCOCC1,-13%,/,?,0%,-14%,-2%,/,/,/,/,/,/,
O=C1C=C(c2c(O)ccc3ccccc23)c2ccccc2C1=O,20µM*,/,3.5µM*,20µM*,-3%,?,84*,/,/,-19%,?,?,
Oc1ccc(/C=N/N=C/c2ccc(O)c(O)c2)cc1O,0.71µM*,0.45µM*,1.3µM*,0.75µM*,0.89µM*,?,6.7*,4.7*,4.3*,0.61µM*,-16%,1.1µM*,TbPGK inh=1.3µM*
COc1ccc(OC)c(/C=N/c2oc(-c3ccco3)c(-c3ccco3)c2C#N)c1,79µM*,45µM*,?,?,79µM*,-13%,38*,/,48*,22µM*,?,6.8µM*,
